Of roughly 7,900 targets only a part is listed; those with a hit were picked by preference. About 0.6% of all pairs of compound and target were hits.
Legend:
Experiment in all cases: log2 fold change, soluble protein after heating vs DMSO (PISA); higher = thermal stabilisation; K562 cells, 10 uM, 30 min; active = over 0.2 and 3.5 SD of the protein, either way, in both replicates (recomputed)
[1] = compound: COC1=CC=C(C=C1)CN2C=CC3=C2C=C(C=C3)C(=O)NO
In short: (§1)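 Soluble protein was defined as the supernatant after 21,000xg for 90 min. It came from K562 cells at 2×10^6 cells/mL given 10 μM compound for 30 min, heated in aliquots for 3 min across 48°C-58°C, pooled, and extracted in PBS with 0.5% NP-40 at 4°C, and was quantified by TMTpro 16plex LC-MS/MS with equalised channel sums. Thermal stability against control samples, from duplicates, is reported as log2 fold change.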

filanesib = compound: CON(C)C(=O)N1N=C(c2cc(F)ccc2F)S[C@@]1(CCCN)c1ccccc1 [filanesib]
In short: as §1

zotarolimus = compound: CO[C@H]1C[C@@H]2CC[C@@H](C)[C@@](O)(O2)C(=O)C(=O)N2CCCC[C@H]2C(=O)O[C@H]([C@H](C)C[C@@H]2CC[C@H](n3cnnn3)[C@H](OC)C2)CC(=O)[C@H](C)/C=C(\C)[C@@H](O)[C@@H](OC)C(=O)[C@H](C)C[C@H](C)/C=C/C=C/C=C/1C [zotarolimus]
In short: as §1

idasanutlin = compound: COc1cc(C(=O)O)ccc1NC(=O)[C@@H]1N[C@@H](CC(C)(C)C)[C@](C#N)(c2ccc(Cl)cc2F)[C@H]1c1cccc(Cl)c1F [idasanutlin]
In short: as §1

alisertib = compound: COc1cc(Nc2ncc3c(n2)-c2ccc(Cl)cc2C(c2c(F)cccc2OC)=NC3)ccc1C(=O)O [alisertib]
In short: as §1

[2] = compound: COc1cc2nc(-c3cc(F)ccc3O)nc(N[C@@H]3CNC[C@H]3C(C)(C)O)c2cc1OC
In short: as §1

gefitinib = compound: COc1cc2ncnc(Nc3ccc(F)c(Cl)c3)c2cc1OCCCN1CCOCC1 [gefitinib]
In short: as §1

[3] = compound: COc1cccc2cc(-c3nc([C@H]4CC[C@H](C(=O)O)CC4)n4ncnc(N)c34)[nH]c12
In short: as §1

lapatinib = compound: CS(=O)(=O)CCNCc1ccc(-c2ccc3ncnc(Nc4ccc(OCc5cccc(F)c5)c(Cl)c4)c3c2)o1 [lapatinib]
In short: as §1

pictilisib = compound: CS(=O)(=O)N1CCN(Cc2cc3nc(-c4cccc5[nH]ncc45)nc(N4CCOCC4)c3s2)CC1 [pictilisib]
In short: as §1

Measured: log2 fold change

TOMM20 (UniProt Q15388)
Sequence of UniProt Q15388 (Q15388 whole entry, looked up): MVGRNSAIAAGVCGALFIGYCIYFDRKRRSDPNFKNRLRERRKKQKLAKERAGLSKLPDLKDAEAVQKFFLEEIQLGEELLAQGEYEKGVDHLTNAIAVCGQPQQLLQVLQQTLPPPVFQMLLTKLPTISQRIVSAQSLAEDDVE
inactive: [1] -0.011 | filanesib -0.213 | zotarolimus 0.005 | idasanutlin -0.022 | alisertib -0.029 | [2] -0.25 | gefitinib 0.005 | [3] -0.001 | lapatinib 0.045 | pictilisib 0.007

XPNPEP1 isoform 3 (UniProt Q9NQW7)
Sequence of UniProt Q9NQW7 (Q9NQW7 whole entry, looked up): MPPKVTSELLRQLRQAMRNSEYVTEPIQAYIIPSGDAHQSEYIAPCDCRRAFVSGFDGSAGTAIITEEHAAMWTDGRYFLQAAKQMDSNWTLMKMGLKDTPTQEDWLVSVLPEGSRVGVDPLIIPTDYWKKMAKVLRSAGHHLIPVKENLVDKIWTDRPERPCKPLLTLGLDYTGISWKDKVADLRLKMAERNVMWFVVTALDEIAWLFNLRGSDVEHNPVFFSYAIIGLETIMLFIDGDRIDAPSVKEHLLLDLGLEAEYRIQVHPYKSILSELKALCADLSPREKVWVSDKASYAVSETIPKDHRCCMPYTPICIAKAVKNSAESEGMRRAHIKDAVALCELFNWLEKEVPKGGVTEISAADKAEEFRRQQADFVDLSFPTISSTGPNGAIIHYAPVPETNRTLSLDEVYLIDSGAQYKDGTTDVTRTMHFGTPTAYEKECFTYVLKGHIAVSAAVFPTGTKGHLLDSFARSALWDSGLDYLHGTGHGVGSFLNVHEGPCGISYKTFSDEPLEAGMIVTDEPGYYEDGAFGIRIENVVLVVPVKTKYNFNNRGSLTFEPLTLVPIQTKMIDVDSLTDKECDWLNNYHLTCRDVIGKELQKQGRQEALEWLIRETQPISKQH
inactive: [1] 0.006 | filanesib -0.121 | zotarolimus 0.026 | idasanutlin -0.023 | alisertib 0.028 | [2] -0.009 | gefitinib 0.004 | [3] 0.038 | lapatinib 0.01 | pictilisib 0.068

UBLCP1 (UniProt Q8WVY7)
inactive: [1] -0.046 | filanesib -0.001 | zotarolimus -0.008 | idasanutlin -0.013 | alisertib 0.028 | [2] 0.181 | gefitinib 0.044 | [3] -0.034 | lapatinib 0.021 | pictilisib 0.028

UBE2Q1 (UniProt Q7Z7E8)
inactive: [1] -0.09 | filanesib -0.042 | zotarolimus 0.022 | idasanutlin 0.006 | alisertib -0.055 | [2] 0.012 | gefitinib -0.02 | [3] -0.044 | lapatinib 0.01 | pictilisib 0.039

WDCP (UniProt Q9H6R7)
inactive: [1] -0.028 | filanesib -0.029 | zotarolimus 0.094 | idasanutlin -0.049 | alisertib -0.074 | [2] 0.072 | gefitinib -0.061 | [3] -0.049 | lapatinib -0.037 | pictilisib 0.126

USP7 (UniProt Q93009)
inactive: [1] 0.034 | filanesib -0.14 | zotarolimus -0.007 | idasanutlin -0.053 | alisertib 0.144 | [2] 0.039 | gefitinib 0.04 | [3] 0.019 | lapatinib -0.029 | pictilisib 0.002

XPO6 (UniProt Q96QU8)
Sequence of UniProt Q96QU8 (Q96QU8 whole entry, looked up): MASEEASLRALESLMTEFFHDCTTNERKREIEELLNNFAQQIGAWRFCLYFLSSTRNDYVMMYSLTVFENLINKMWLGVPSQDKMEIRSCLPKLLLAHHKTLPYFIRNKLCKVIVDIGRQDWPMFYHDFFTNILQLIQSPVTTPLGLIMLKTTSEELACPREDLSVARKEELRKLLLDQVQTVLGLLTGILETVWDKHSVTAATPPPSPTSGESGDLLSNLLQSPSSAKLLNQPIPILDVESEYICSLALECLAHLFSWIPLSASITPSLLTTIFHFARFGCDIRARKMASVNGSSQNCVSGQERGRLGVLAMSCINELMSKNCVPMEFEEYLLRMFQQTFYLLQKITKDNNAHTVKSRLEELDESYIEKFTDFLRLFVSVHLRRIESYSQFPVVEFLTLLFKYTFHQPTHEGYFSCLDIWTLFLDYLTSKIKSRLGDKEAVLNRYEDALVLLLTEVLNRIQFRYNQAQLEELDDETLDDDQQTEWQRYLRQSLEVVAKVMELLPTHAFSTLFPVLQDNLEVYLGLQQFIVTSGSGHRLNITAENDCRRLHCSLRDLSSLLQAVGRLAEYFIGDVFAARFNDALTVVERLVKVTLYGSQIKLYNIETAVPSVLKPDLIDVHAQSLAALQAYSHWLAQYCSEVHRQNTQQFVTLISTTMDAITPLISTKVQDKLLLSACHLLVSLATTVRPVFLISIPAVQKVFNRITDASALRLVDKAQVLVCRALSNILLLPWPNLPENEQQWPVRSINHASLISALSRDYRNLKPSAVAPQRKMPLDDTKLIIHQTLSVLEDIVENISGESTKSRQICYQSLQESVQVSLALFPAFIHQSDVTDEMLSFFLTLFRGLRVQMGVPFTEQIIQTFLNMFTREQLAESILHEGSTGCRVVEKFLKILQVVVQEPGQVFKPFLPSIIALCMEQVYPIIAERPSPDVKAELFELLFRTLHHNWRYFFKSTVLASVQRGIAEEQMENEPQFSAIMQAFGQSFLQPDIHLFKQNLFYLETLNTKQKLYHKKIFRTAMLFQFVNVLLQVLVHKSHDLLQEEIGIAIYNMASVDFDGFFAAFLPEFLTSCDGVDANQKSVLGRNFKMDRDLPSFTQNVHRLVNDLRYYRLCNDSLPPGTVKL
inactive: [1] -0.453 | filanesib -0.074 | zotarolimus 0.047 | idasanutlin -0.079 | alisertib 0.171 | [2] 0.064 | gefitinib -0.029 | [3] -0.052 | lapatinib -0.055 | pictilisib -0.025

TRAPPC2L (UniProt Q9UL33)
Sequence of UniProt Q9UL33 (Q9UL33 whole entry, looked up): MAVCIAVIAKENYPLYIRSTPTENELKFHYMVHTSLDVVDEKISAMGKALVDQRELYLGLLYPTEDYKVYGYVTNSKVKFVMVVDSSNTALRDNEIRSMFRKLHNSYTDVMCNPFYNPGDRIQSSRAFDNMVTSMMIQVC
inactive: [1] -0.102 | filanesib -0.05 | zotarolimus 0.098 | idasanutlin -0.026 | alisertib -0.029 | [2] 0.03 | gefitinib 0 | [3] -0.062 | lapatinib 0.088 | pictilisib -0.018

USP34 (UniProt Q70CQ2)
inactive: [1] 0.021 | filanesib 0.011 | zotarolimus -0.03 | idasanutlin -0.239 | alisertib 0.021 | [2] 0 | gefitinib -0.024 | [3] -0.073 | lapatinib 0.011 | pictilisib 0.135

VAMP7 (UniProt P51809)
Sequence of UniProt P51809 (P51809 whole entry, looked up): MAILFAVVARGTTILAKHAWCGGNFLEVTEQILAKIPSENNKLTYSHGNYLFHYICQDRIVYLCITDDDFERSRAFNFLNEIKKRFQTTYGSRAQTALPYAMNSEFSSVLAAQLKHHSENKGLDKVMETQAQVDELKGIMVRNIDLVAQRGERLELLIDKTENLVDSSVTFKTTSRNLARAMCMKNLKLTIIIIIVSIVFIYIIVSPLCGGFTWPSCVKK
inactive: [1] 0.035 | filanesib -0.095 | zotarolimus -0.005 | idasanutlin -0.111 | alisertib -0.072 | [2] 0.099 | gefitinib 0.033 | [3] 0.012 | lapatinib -0.005 | pictilisib -0.001

U2AF1 isoform 2 (UniProt Q01081)
inactive: [1] 0.165 | filanesib 0.034 | zotarolimus 0.043 | idasanutlin 0.055 | alisertib -0.019 | [2] 0.06 | gefitinib 0.036 | [3] 0.045 | lapatinib 0 | pictilisib 0.069

TOMM5 isoform 2 (UniProt Q8N4H5)
inactive: [1] -0.027 | filanesib 0.079 | zotarolimus 0.045 | idasanutlin 0.137 | alisertib -0.141 | [2] -0.021 | gefitinib 0.073 | [3] 0.044 | lapatinib -0.016 | pictilisib -0.086

VPS11 (UniProt Q9H270)
inactive: [1] -0.019 | filanesib -0.038 | zotarolimus 0.053 | idasanutlin -0.063 | alisertib -0.022 | [2] -0.032 | gefitinib -0.005 | [3] -0.041 | lapatinib -0.045 | pictilisib -0.013

TUBAL3 (UniProt A6NHL2)
inactive: [1] -0.037 | filanesib -0.058 | zotarolimus -0.064 | idasanutlin -0.218 | alisertib 0.048 | [2] 0 | gefitinib -0.059 | [3] 0.015 | lapatinib 0.075 | pictilisib 0.052

UBE3D (UniProt Q7Z6J8)
inactive: [1] -0.005 | filanesib 0.08 | zotarolimus -0.033 | idasanutlin -0.009 | alisertib -0.088 | [2] -0.022 | gefitinib 0.035 | [3] 0.009 | lapatinib -0.069 | pictilisib 0.139

VPS52 (UniProt Q8N1B4)
inactive: [1] -0.003 | filanesib 0.017 | zotarolimus 0.044 | idasanutlin 0.088 | alisertib -0.069 | [2] 0.058 | gefitinib 0.014 | [3] -0.022 | lapatinib -0.043 | pictilisib -0.02

VPS28 (UniProt Q9UK41)
inactive: [1] -0.17 | filanesib -0.061 | zotarolimus 0.008 | idasanutlin -0.076 | alisertib 0.07 | [2] 0.038 | gefitinib 0.027 | [3] 0.033 | lapatinib 0.023 | pictilisib 0.059

TXN2 (UniProt Q99757)
Sequence of UniProt Q99757 (Q99757 whole entry, looked up): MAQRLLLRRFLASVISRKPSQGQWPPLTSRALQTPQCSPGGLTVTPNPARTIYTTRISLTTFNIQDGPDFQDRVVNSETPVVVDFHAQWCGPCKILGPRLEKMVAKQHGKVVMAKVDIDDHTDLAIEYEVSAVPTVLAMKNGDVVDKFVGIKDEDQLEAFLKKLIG
inactive: [1] 0.039 | filanesib 0.015 | zotarolimus 0.211 | idasanutlin 0.108 | alisertib -0.19 | [2] -0.015 | gefitinib 0.042 | [3] -0.023 | lapatinib -0.078 | pictilisib -0.186

TTC38 (UniProt Q5R3I4)
inactive: [1] -0.067 | filanesib -0.023 | zotarolimus 0.034 | idasanutlin -0.093 | alisertib 0.065 | [2] 0.081 | gefitinib 0.013 | [3] -0.003 | lapatinib -0.054 | pictilisib -0.041

WARS2 (UniProt Q9UGM6)
inactive: [1] -0.072 | filanesib -0.089 | zotarolimus -0.034 | idasanutlin 0.014 | alisertib -0.025 | [2] 0.062 | gefitinib -0.035 | [3] 0 | lapatinib -0.127 | pictilisib 0.037

TMEM189-UBE2V1 (UniProt I3L0A0)
inactive: [1] -0.034 | filanesib -0.051 | zotarolimus -0.049 | idasanutlin -0.024 | alisertib -0.105 | [2] -0.048 | gefitinib -0.034 | [3] 0.112 | lapatinib 0.011 | pictilisib -0.026

VRK1 (UniProt Q99986)
inactive: [1] 0.098 | filanesib -0.07 | zotarolimus -0.123 | idasanutlin -0.119 | alisertib 0.06 | [2] 0.316 | gefitinib -0.018 | [3] -0.003 | lapatinib -0.059 | pictilisib 0.086

XPO5 (UniProt Q9HAV4)
Sequence of UniProt Q9HAV4 (Q9HAV4 whole entry, looked up): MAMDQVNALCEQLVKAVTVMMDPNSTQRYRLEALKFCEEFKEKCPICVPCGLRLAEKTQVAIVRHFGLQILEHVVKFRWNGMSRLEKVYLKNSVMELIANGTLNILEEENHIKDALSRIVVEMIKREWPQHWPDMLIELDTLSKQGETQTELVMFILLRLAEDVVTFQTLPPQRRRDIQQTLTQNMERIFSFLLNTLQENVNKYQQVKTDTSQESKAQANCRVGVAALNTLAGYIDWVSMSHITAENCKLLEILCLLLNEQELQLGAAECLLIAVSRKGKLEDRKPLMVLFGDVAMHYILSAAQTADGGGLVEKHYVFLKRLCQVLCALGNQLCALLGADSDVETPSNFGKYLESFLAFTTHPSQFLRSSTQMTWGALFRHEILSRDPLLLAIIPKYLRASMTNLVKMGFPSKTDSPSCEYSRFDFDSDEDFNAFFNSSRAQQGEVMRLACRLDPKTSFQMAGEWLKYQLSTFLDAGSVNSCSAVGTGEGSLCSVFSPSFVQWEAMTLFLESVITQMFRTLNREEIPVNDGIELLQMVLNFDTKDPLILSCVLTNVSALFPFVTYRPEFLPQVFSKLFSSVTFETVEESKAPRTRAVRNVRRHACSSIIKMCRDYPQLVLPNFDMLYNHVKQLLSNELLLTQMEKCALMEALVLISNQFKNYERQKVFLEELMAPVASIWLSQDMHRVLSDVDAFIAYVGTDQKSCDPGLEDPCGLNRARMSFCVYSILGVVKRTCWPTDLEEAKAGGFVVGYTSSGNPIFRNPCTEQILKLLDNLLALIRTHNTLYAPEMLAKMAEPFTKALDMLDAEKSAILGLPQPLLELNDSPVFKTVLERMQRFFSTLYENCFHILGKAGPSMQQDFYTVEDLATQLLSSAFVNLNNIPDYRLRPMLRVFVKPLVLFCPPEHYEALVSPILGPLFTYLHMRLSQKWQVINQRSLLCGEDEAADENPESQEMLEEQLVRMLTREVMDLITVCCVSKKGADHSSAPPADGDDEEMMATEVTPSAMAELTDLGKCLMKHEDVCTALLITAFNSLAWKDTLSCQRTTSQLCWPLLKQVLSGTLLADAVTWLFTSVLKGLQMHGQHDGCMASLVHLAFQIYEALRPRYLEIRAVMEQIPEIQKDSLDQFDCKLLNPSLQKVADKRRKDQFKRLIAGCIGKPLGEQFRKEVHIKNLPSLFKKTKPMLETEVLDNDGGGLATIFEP
inactive: [1] 0.019 | filanesib -0.122 | zotarolimus 0.023 | idasanutlin -0.055 | alisertib -0.008 | [2] -0.068 | gefitinib -0.008 | [3] -0.052 | lapatinib -0.004 | pictilisib -0.034

WBP4 (UniProt O75554)
Sequence of UniProt O75554 (O75554 whole entry, looked up): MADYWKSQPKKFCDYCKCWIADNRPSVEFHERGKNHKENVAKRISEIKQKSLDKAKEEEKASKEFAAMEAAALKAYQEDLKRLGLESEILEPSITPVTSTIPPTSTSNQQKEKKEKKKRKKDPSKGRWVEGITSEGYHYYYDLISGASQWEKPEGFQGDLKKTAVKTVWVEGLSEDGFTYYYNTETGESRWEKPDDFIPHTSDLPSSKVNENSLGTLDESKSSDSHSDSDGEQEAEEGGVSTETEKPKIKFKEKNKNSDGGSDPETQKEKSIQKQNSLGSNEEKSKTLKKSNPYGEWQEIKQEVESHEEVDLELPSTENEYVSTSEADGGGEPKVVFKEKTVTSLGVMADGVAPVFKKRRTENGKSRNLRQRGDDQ
inactive: [1] 0.001 | filanesib -0.082 | zotarolimus -0.025 | idasanutlin 0.022 | alisertib -0.042 | [2] -0.009 | gefitinib 0.014 | [3] -0.003 | lapatinib 0.05 | pictilisib -0.139

TOM1L2 (UniProt Q6ZVM7)
inactive: [1] -0.04 | filanesib 0.029 | zotarolimus -0.036 | idasanutlin -0.002 | gefitinib 0.028

VPS51 (UniProt Q9UID3)
inactive: [1] 0.029 | filanesib -0.024 | zotarolimus -0.01 | idasanutlin -0.098 | alisertib -0.092 | [2] 0.055 | gefitinib 0.019 | [3] -0.057 | lapatinib -0.032 | pictilisib 0.013

TMEM164 (UniProt Q5U3C3)
inactive: [1] 0.045 | filanesib -0.306 | zotarolimus -0.039 | idasanutlin -0.031 | alisertib 0.211 | [2] 0.098 | gefitinib -0.013 | [3] 0.198 | lapatinib -0.06 | pictilisib 0.008

TTC33 (UniProt Q6PID6)
Sequence of UniProt Q6PID6 (Q6PID6 whole entry, looked up): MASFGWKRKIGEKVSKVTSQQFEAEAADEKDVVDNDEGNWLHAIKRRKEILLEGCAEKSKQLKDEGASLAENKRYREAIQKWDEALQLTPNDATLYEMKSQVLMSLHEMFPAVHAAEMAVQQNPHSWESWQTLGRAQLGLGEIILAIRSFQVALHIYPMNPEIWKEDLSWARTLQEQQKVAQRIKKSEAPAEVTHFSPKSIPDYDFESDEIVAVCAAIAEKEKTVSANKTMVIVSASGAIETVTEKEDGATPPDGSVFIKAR
inactive: [1] 0.094 | filanesib 0.031 | zotarolimus -0.113 | idasanutlin -0.039 | alisertib 0.071 | [2] 0.082 | [3] 0.086 | lapatinib -0.15 | pictilisib -0.093

WDR43 (UniProt Q15061)
Sequence of UniProt Q15061 (Q15061 whole entry, looked up): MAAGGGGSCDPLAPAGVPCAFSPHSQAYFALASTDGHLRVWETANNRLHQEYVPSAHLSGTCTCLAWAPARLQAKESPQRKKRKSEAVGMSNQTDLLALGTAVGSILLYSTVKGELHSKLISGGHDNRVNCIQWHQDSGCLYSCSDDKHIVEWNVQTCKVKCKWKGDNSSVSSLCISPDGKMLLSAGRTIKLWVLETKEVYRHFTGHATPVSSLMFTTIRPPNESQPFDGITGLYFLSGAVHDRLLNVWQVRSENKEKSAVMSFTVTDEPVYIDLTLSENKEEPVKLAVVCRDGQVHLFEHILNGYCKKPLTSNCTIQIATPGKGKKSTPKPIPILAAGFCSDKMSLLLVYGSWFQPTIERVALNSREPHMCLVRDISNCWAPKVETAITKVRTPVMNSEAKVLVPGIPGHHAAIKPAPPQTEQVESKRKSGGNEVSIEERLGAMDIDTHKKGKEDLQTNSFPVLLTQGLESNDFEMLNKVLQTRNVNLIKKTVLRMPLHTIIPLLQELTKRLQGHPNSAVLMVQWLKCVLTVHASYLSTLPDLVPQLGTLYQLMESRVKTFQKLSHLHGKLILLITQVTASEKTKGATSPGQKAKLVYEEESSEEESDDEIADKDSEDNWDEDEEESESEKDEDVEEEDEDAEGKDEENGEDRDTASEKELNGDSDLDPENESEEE
inactive: [1] -0.014 | filanesib -0.019 | zotarolimus -0.017 | idasanutlin -0.072 | alisertib -0.061 | [2] 0.058 | gefitinib -0.006 | [3] 0.042 | lapatinib -0.025 | pictilisib 0.06

UTP3 (UniProt Q9NQZ2)
inactive: [1] -0.058 | filanesib 0.368 | zotarolimus 0.125 | idasanutlin 0.26 | alisertib -0.09 | [2] -0.074 | [3] -0.067 | lapatinib 0.204 | pictilisib -0.06
